Bioassay records: PubChem, National Center for Advancing Translational Sciences (NCATS)
The sample as a whole holds a higher share of hits than the screen did.
HTT ATP protect = protects HTT-Q103 PC12 cells, measured by ATP; PC12 HTT-Q103 induced, cytoprotection, ATP luminescence, 40 h; Potency, µM (doses to about 56.4 µM), most hits filed as activators; hit rate 0.14% among 230,000; also: nearly all actives have a fitted effect of over 45% in size
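Huntington model: PC12 line, ecdysone-inducible HTTQ103 exon1–GFP, tebufenozide 100 nM. Test articles in a dose series. Endpoint luminescence from cellular ATP.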
TSG101-PTAP inh = blocks PTAP/TSG101 interaction to inhibit HIV-1 budding; Q99816; Fluorescence polarization, FITC-PTAP peptide / Tsg101 binding; Potency, µM (highest dose often 115 µM), usual class: inhibitors; 340,000 tested, under 10 active; AID 493005; active = well fitted inhibition curve with a large enough effect in the main read-out, with a control signal flat, not every such curve was filed as active; inconclusive = small, poorly fitted or top-dose-only effect, or effect the other way, or a change in a side signal; inactive = no such curve, though single readings can be large or run the other way
Target sequence (Q99816 whole entry, looked up): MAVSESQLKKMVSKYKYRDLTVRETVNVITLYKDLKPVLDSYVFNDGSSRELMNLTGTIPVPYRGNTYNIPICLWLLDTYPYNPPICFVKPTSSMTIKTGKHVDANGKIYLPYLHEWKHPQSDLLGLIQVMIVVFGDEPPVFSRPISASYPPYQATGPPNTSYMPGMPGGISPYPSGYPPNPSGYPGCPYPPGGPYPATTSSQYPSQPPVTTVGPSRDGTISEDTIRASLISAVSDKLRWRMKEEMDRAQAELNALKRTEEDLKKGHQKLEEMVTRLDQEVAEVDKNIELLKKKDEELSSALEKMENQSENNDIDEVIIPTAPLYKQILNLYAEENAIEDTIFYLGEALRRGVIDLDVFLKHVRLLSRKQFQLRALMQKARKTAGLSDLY
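Fluorescence anisotropy tracks displacement of a FITC-tagged PTAP peptide (50 nM) from the Tsg101 binding domain (10 uM), following a 20 min room-temperature incubation at pH 7.5.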
Apoferritin bind = binds horse apoferritin like a general anesthetic | P02791 | apoferritin/1-aminoanthracene competitive binding, fluorescence | Potency, µM (top dose mostly 77.5 µM), actives largely listed as inhibitors | hit rate 0.074% among 350,000; also: nearly all actives have a fitted effect of over 20% in size
Target sequence (P02791 2-175 limits assumed): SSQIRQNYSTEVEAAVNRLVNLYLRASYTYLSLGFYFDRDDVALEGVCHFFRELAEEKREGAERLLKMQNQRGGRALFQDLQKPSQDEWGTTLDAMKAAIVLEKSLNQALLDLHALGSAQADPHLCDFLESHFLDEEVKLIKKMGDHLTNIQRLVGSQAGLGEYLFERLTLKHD
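In PBS, apoferritin at 10 uM is loaded with 1-AMA from a 50% saturated solution. After 10 min of compound exposure at ambient temperature, reduced 535 nm fluorescence indicates probe displacement.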
Epigenetic reg = derepresses silenced GFP reporter in murine cells. murine LDR cells, GFP reporter derepression, 30 h. Potency, µM (titrated, usually from 53.9 µM), usual class: activators. hit rate 0.2% among 280,000. AID 1865; also: nearly all actives have a fitted effect of over 60% in size
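Murine LDR cells carrying a silenced, genomically integrated CMV-driven GFP reporter were exposed to compound for 30 hours at 37 C. After PBS washes, GFP-positive cells (20–120 um objects) were counted by laser-scanning microplate cytometry.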
PINK1 expr mod = PINK1 expression modulation; hit rate 0.2% among 410,000; AID 624263; PINK1 immunofluorescence, high-content cytometry, 24 h; Potency, µM (series often up to 76.6 µM), hits mostly activators; active = well fitted activation curve with a large enough effect; inconclusive = small, poorly fitted or top-dose-only effect; cell line not stated here; also: nearly all actives have a fitted effect of over 65% in size
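Compound titrations (5 concentrations, 24 h) on a stable cell line; DMSO and CCCP controls. Endpoint: fixed-cell PINK1 immunofluorescence with mitochondrial, cell and nuclear markers, scanned by microplate cytometer.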
HttQ103 aggreg = inhibitors of mutant huntingtin aggregate formation in PC12 cells; AID 1688; hit rate 1.1% among 220,000; PC12 HttQ103-GFP aggregates, Acumen cytometry, 40 h; Potency, µM (highest dose often 46.1 µM), actives largely listed as inhibitors; also: nearly all actives have a fitted effect of over 60% in size
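Aggregate formation scored by laser-scanning cytometer (488 excitation, 500–530 emission) in lysed PC12 cells expressing Q103-GFP after 100 nM tebufenozide induction; library tested in dose series, with ATPLite reagent added in the multiplex.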
Parental c127i = parental c127i cell effect of epigenetic modulator hits; shares compounds with Epigenetic reg; mouse c127i parental cells, fluorescent cell count, 30 h; Potency, µM, usual class: activators; hit rate 20% among 60
HCC4017 tox = HCC4017 cytotoxicity of epigenetic modulator hits. hit rate 30% among 45. shares compounds with Epigenetic reg. HCC4017 NSCLC viability, CellTiter-Glo ATP luminescence, 72 h. Potency, µM (series often up to 46.1 µM), actives largely listed as cytotoxic
H358 tox = epigenetic modulators: cytotoxicity in H358 lung cancer cells; shares compounds with Epigenetic reg; AID 493074; H358 NSCLC viability, ATP luminescence, 72 h; hit rate 30% among 45; Potency, µM (series often up to 46.1 µM), actives largely listed as cytotoxic
Of the large screens only hits and unclear results are named; the others gave an inactive call (follow-up assays come after a bar, where shown). Unless noted, calls follow the shape of the dose curve; as a rule, active = well fitted curve in the direction sought with a large enough effect; inconclusive = small, poorly fitted or top-dose-only effect, or another doubt; inactive = no such curve, though single readings can be large; an effect the other way counts as inactive or inconclusive.

Nc1c(C(=O)Nc2ccc(F)cc2)sc2nc(-c3cccs3)cc(C(F)(F)F)c12	Epigenetic reg inconclusive, PINK1 expr mod inconclusive (no result: HTT ATP protect, TSG101-PTAP inh, HttQ103 aggreg)
COc1ccc(NC(=O)c2sc3nc(C)cc(C)c3c2N)cc1	none (no result: HTT ATP protect, Epigenetic reg, HttQ103 aggreg)
CC(=O)c1ccc(NC(=O)c2cn3c4c(ccc(Cl)c4c2=O)OC(C)C3)cc1 (centres undefined)	none (no result: HTT ATP protect, TSG101-PTAP inh, HttQ103 aggreg)
COc1ccc(NC(=O)CSc2nc3c(oc4ccccc43)c(=O)n2Cc2ccco2)cc1Cl	Epigenetic reg 3.5µM (no result: HTT ATP protect, TSG101-PTAP inh, HttQ103 aggreg) | Parental c127i inactive | HCC4017 tox 11µM | H358 tox 16µM
Nc1ccc(/C=C/c2cc(Cl)nc3ccccc23)cc1	none (no result: HTT ATP protect, TSG101-PTAP inh, Apoferritin bind, Epigenetic reg, HttQ103 aggreg)
CCOC(=O)c1cc2c(=O)n3ccccc3nc2n(Cc2ccco2)c1=NC(=O)c1ccc(Br)cc1	Epigenetic reg inconclusive (no result: HTT ATP protect, TSG101-PTAP inh, HttQ103 aggreg) | Parental c127i 28µM
Cc1cc(NC(=O)C2CCCN(S(=O)(=O)c3cccc4nonc34)C2)ccc1Br (centres undefined)	Epigenetic reg inconclusive (no result: HTT ATP protect, TSG101-PTAP inh, HttQ103 aggreg) | Parental c127i 32µM
O=[N+]([O-])c1ccc(N/N=C/c2sc(N3CCOCC3)nc2-c2ccccc2)c(S(=O)(=O)Nc2ccccc2Cl)c1	PINK1 expr mod inconclusive, HttQ103 aggreg inconclusive
COc1ccc(C(=O)/C=C/Sc2nc3ccccc3o2)cc1	Epigenetic reg inconclusive | Parental c127i inactive | HCC4017 tox 7.9µM | H358 tox 7.9µM
O=[N+]([O-])/C(C=Nc1ccccc1O)=C\Nc1ccccc1O	Epigenetic reg inconclusive | Parental c127i inactive | HCC4017 tox inactive | H358 tox inconclusive
COc1cccc(/C=N/Nc2nc(Nc3ccccc3)nc(-n3nc(C)cc3C)n2)c1O	Apoferritin bind inconclusive, Epigenetic reg 2.5µM, HttQ103 aggreg 1.1µM | Parental c127i inactive | HCC4017 tox 2.5µM | H358 tox 4.4µM
NNC(=O)c1cc(-c2cccs2)nc2ccccc12	none
O=C(c1cc2ccccc2[nH]1)c1cc2cc(O)ccc2[nH]1	none (no result: HTT ATP protect, TSG101-PTAP inh, Apoferritin bind, Epigenetic reg, HttQ103 aggreg)
COc1cc(=O)n2c(c1C(=O)N(C)Cc1nccs1)CCN(Cc1cc3ccccc3s1)CC2	none (no result: HTT ATP protect, TSG101-PTAP inh, Apoferritin bind, Epigenetic reg, HttQ103 aggreg)
CCOC(=O)C1=C(C)NC(C)=C(C(=O)OC)[C@H]1c1cccc(Cl)c1Cl	none (no result: TSG101-PTAP inh, Apoferritin bind, Epigenetic reg, PINK1 expr mod, HttQ103 aggreg)
Cc1ccc(S(=O)(=O)N2CCN(c3nc(-n4c(=O)[nH]c5ccccc54)nc4ccccc34)CC2)cc1	none (no result: HTT ATP protect, TSG101-PTAP inh, Apoferritin bind, Epigenetic reg, HttQ103 aggreg)
CC(=O)[C@H](CC(C)C)NC(=O)[C@@H](CC(C)C)NC(=O)[C@H](CC(C)C)NC(=O)OCc1ccccc1	Epigenetic reg 5µM (no result: TSG101-PTAP inh, Apoferritin bind, PINK1 expr mod, HttQ103 aggreg) | Parental c127i inactive
Cc1ccc(F)c(C2C3C=CCCC3(C)C(=O)N2Cc2ccccc2)c1 (centres undefined)	none (no result: HTT ATP protect, TSG101-PTAP inh, Epigenetic reg, PINK1 expr mod, HttQ103 aggreg)
CC(=O)NCc1nc2ccccc2n1Cc1ccccc1F	none
CCOC(=O)c1c(NC(=O)CC2Nc3cc(C)c(C)cc3NC2=O)sc(C)c1C (centres undefined)	TSG101-PTAP inh inconclusive, Epigenetic reg 8.9µM, PINK1 expr mod inconclusive | Parental c127i inconclusive
CC1=C/C(=N\NC(=S)Nc2cccnc2)CC(C)(C)C1	Epigenetic reg 6.3µM, HttQ103 aggreg inconclusive | Parental c127i inactive | HCC4017 tox inconclusive | H358 tox inactive
COc1ccc(NC(=O)c2sc3nc(-c4ccc(OC)cc4)cc(C(F)(F)F)c3c2N)cc1	Epigenetic reg 7.1µM, PINK1 expr mod inconclusive (no result: HTT ATP protect, TSG101-PTAP inh, HttQ103 aggreg) | Parental c127i 4µM
